# Records with an inconclusive call do not appear. Unmarked numbers belong to inactive results. Calls of active or inactive are those of the source. Calls come from the whole dose curve; as a rule, active = well fitted inhibition curve with a large enough effect; inconclusive = small, poorly fitted or top-dose-only effect; inactive = flat fitted curve, though single readings scatter.
# Target: Phospholipid hydroperoxide glutathione peroxidase GPX4 (Homo sapiens) (UniProt P36969)
# Assay: Primary qHTS Assay for Inhibitors of Recombinant Selenoprotein Glutathione Peroxidase 4 (GPX4) (AID 1845192); note: nearly all actives have a fitted effect of over 65% in size
# Conditions: recombinant GPX4, GR-coupled NADPH fluorescence, 15 min; series mostly up to 50 µM; activity change, negative = inhibition: at the top concentration
# Outline: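 GR-coupled readout: 100 nM GR, 1 mM GSH, 0.5 mM NADPH; NADPH fluorescence (ex 340/em 450 nm) read at t=0 and after 15 min RT. GPX4 200 nM, preincubated 30 min with compound; substrate 0.5 mM CHP.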
# % is set by controls: 0 for no effect and ±100 for the full control effect.
# Chain of Phospholipid hydroperoxide glutathione peroxidase GPX4 (Homo sapiens) (P36969 whole entry, looked up): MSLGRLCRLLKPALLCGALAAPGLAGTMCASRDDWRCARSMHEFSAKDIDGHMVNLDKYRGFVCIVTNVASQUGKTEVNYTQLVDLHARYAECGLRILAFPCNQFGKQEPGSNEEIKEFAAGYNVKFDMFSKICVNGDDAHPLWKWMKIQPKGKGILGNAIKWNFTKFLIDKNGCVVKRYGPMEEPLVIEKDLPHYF
Compound,outcome,"activity change, negative = inhibition [%]"
COc1ccccc1N1CCN(CCCCN2C(=O)c3ccccc3C2=O)CC1,inactive,
O=C(O)/C(=C/c1c(C(=O)O)[nH]c2cc(Cl)cc(Cl)c12)c1ccccc1,,-13.9
C[C@@]1(C2CCCC2)Cc2cc(OCC(=O)O)c(Cl)c(Cl)c2C1=O,,-3.68
CNCCc1cnc(CCC(c2ccccc2)c2ccccc2)[nH]1,,2.23
N=C(N)c1ccc(OCCCCCOc2ccc(C(=N)N)cc2)cc1 (tested in a mixture with another compound),inactive,
O=C(O)c1ccccc1Nc1cccc(OCc2ccc3ccccc3n2)c1,,1.69
COc1ccc2c(c1)c(CC(=O)O)c(C)n2Cc1ccc(Cl)cc1,inactive,
COC(=O)C(C)(N)Cc1ccc(O)cc1 (stereo not drawn),inactive,
CCCCC[C@H](CC(=O)NO)C(=O)N[C@H](C(=O)N1CCC[C@H]1CO)C(C)C,inactive,
CCCc1c(OCCCOc2ccc(OCC(=O)O)cc2)ccc(C(C)=O)c1O,inactive,
OC[C@H]1O[C@@H](n2cnc3cncnc32)[C@H](O)[C@@H]1O,,-13.8
c1ccc2nc(C3=NCCN3)ccc2c1,,-8.96
CN(CC[C@@H](Oc1ccc(C(F)(F)F)cc1)c1ccccc1)CC(=O)O,,-10.8
CN1CCN(c2nc3cc(C(F)(F)F)ccc3n3cccc23)CC1,,-13.3
NC1C=CC=C(C(=O)O)C1 (stereo not drawn),,4.59
Cn1cc(C(=O)OCC2CCN(CCNS(C)(=O)=O)CC2)c2ccccc21,inactive,
Cc1cccc(C)c1OCC(N)C(C)C (stereo not drawn),inactive,
Cc1cccc(C(=O)NCN2CCN(c3ccccc3C#N)CC2)c1,,-1.45
O=C(O)c1cc2cc(F)ccc2[nH]1,inactive,

Compound,outcome,"activity change, negative = inhibition [%]"
CCC(=O)N1CCN(C(=O)c2ccccc2)CC1,,-2.08
O=c1[nH]c2cc(Cl)ccc2c(O)c1-c1ccc(Oc2ccccc2)cc1,,-13.2
NC(=Nc1ccccc1)NC(=O)c1nc(Cl)c(N)nc1N,,-11.1
NC1(C(=O)O)CCCCC1,inactive,
CN1CC(O)C(O)C(O)C1CO (stereo not drawn),inactive,
CC1C(=O)N(C)C(=O)c2nc[nH]c21 (stereo not drawn),,-15.1
CCc1ccc2c(-c3cccc(Cl)c3)nc(=O)n(CC)c2n1,,-20.8
O=C(N[C@@H](Cc1ccccc1)C(=O)CCl)OCc1ccccc1,inactive,
Nc1ncnc2c1c(-c1ccc(Oc3ccccc3)cc1)cn2C1CCCC1,,4.18
NC(Cc1cccc(-c2ccccc2CP(=O)(O)O)c1)C(=O)O (stereo not drawn),inactive,
CN(C)C(=O)/N=N/C(=O)N(C)C,inactive,
N#Cc1cc2nc(O)c(O)nc2cc1[N+](=O)[O-],,-9.38
O=C(O)/C=C/c1cnc[nH]1,,3.97
CC(C)C[C@H](NC(=O)C1OC1C(=O)O)C(=O)NCCCCN=C(N)N (stereo partly drawn),inactive,
CCN(CC)CCCCCCCCOC(=O)c1cc(OC)c(OC)c(OC)c1,,-17.5
Cn1c(=O)c2[nH]c(C3CCCC3)nc2n(C)c1=O,inactive,
CCCn1c(=O)c2[nH]c(C3CCCC3)nc2n(CCC)c1=O,inactive,
NCC(O)(CS(=O)(=O)O)c1ccc(Cl)cc1 (stereo not drawn),inactive,
CCCCOc1cc(CC2CNC(=O)N2)ccc1OC (stereo not drawn),inactive,
